# Measured values from PubChem BioAssay.
# Calls of active or inactive are those of the source. The rule behind the calls is not given here.
# Target: Pantothenate synthetase (Mycobacterium tuberculosis (strain ATCC 25618 / H37Rv)) (UniProt P9WIL5)
# Assay: Coupled enzyme confirmation of inhibitors against recombinant Mtb PanC (AID 375);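 note: 0% = full reaction with vehicle and 100% = no enzyme background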
# Details: coupled enzyme assay; at 10 µM, active compounds read high
# Pantothenate synthetase (Mycobacterium tuberculosis (strain ATCC 25618 / H37Rv)), sequence (P9WIL5 whole entry, looked up): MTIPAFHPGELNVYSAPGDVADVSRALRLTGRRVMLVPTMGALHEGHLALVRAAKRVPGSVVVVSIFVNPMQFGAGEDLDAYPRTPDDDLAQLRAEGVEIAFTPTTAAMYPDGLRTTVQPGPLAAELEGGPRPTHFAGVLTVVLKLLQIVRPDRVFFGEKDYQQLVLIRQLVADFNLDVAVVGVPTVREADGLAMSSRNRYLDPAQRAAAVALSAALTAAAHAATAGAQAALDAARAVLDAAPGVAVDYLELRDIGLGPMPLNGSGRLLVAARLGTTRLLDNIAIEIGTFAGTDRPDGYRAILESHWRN
row,SMILES,inhibition
1,CN1C(=O)C(O)(CC(=O)c2ccc(F)cc2)c2cc(Br)ccc21 (stereo not drawn),0% (inactive)
2,CCN(CC(=O)Nc1ccc2c(c1)CCC2)Cc1nc2ccccc2c(=O)[nH]1,4% (inactive)
3,O=C(NCc1ccc2c(c1)OCO2)C1CCCN(S(=O)(=O)c2cccnc2)C1 (stereo not drawn),0% (inactive)
4,Cc1ccc(-c2nc(=S)c3c(n2Cc2ccco2)CCCC3)cc1,0% (inactive)
5,Nc1ncnc2oc(-c3ccco3)c(-c3ccco3)c12,2% (inactive)
6,Nc1ccc(-c2ccc(N)cc2C(F)(F)F)c(C(F)(F)F)c1,0% (inactive)
7,COc1ccc(CC(=O)Nc2c3c(nn2-c2cccc(Cl)c2)CS(=O)(=O)C3)cc1,0% (inactive)
8,Cc1nc(SC2C=CS(=O)(=O)C2)n[nH]1 (stereo not drawn),5% (inactive)
9,COc1cc([C@@H]2c3cc4c(cc3[C@H](O)[C@H]3COC(=O)[C@H]23)OCO4)cc(OC)c1OC,0% (inactive)
10,N=c1sc2ccccc2n1-c1ccccc1,3% (inactive)
11,CC(C)COC(=O)NCC12C=CC(O1)C1C(=O)N(c3ccc(Cl)cc3)C(=O)C12 (stereo not drawn),0% (inactive)
12,COc1cccc(C2=NOC(C(=O)N3CCN(c4ccccc4)CC3)C2)c1OC (stereo not drawn),1% (inactive)
13,COCCNC(=O)c1c(N)n(CCC2=CCCCC2)c2nc3ccccc3nc12,0% (inactive)
14,CCCN1CCN(C(=O)Cn2cccc2C(=O)c2ccccc2)CC1,0% (inactive)
15,CCCC(NC(=O)c1ccccc1)c1nc2ccccc2n1Cc1ccc(C(=O)OC)o1 (stereo not drawn),0% (inactive)
16,CCC(C)OC(=O)C1=C(C)NC2=C(C(=O)C(C(=O)OC)C(C)C2)C1c1ccc(N(C)C)cc1 (stereo not drawn),0% (inactive)
17,CCC(=NC(C)c1ccccc1)c1c(O)n(C)c(=O)n(C)c1=O (stereo not drawn),0% (inactive)
18,Cc1nnc(NC(=O)CSc2nc3c(c(=O)n2C)SC(C)C3)s1 (stereo not drawn),5% (inactive)
19,CCOC(=O)c1cc(CC)sc1NC(=O)CCC(=O)O,2% (inactive)
20,CCN(CC)c1ccc2c(c1)CCCN2,3% (inactive)
21,CCOC(=O)c1ccc(Oc2cc(C)nc(SC)n2)cc1,0% (inactive)
22,O=C(NCC1COc2ccccc2O1)c1ccc(NC(=O)c2ccco2)cc1 (stereo not drawn),0% (inactive)
23,COc1ccc(-c2noc(-c3ccccc3C(=O)Nc3cccnc3)n2)cc1,0% (inactive)
